Legend:
Conditions in all cases: concentration: 1 μM, replicates: in singlicate; n = 1
AMPK-alpha1 = test system: T1, AMPK-alpha1
T1 construct: gene PRKAA1

AMPK-alpha2 = test system: T2, AMPK-alpha2
T2 construct: gene PRKAA2

ANKK1 = test system: ANKK1
ARK5 = test system: T3, ARK5
T3 construct: gene NUAK1

ASK1 = test system: T4, ASK1
T4 construct: gene MAP3K5

ASK2 = test system: T5, ASK2
T5 construct: gene MAP3K6

AURKA = test system: AURKA
AURKB = test system: AURKB
AURKC = test system: AURKC
AXL = test system: AXL
BIKE = test system: T6, BIKE
T6 construct: gene BMP2K

BLK = test system: BLK
BMPR1A = test system: BMPR1A
BMPR1B = test system: BMPR1B
BMPR2 = test system: BMPR2
BMX = test system: BMX
BRAF = test system: BRAF
BRK = test system: T7, BRK
T7 construct: gene PTK6

BRSK1 = test system: BRSK1
BRSK2 = test system: BRSK2
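Also: KINOMEscan kinase panel screen.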

Structure (SMILES)	%Inh (AMPK-alpha1)	%Inh (AMPK-alpha2)	%Inh (ANKK1)	%Inh (ARK5)	%Inh (ASK1)	%Inh (ASK2)	%Inh (AURKA)	%Inh (AURKB)	%Inh (AURKC)	%Inh (AXL)	%Inh (BIKE)	%Inh (BLK)	%Inh (BMPR1A)	%Inh (BMPR1B)	%Inh (BMPR2)	%Inh (BMX)	%Inh (BRAF)	%Inh (BRK)	%Inh (BRSK1)	%Inh (BRSK2)
CC(=O)c1c(C)c2cnc(Nc3ccc(N4CCNCC4)cn3)nc2n(C2CCCC2)c1=O	0%	0%	0%	0%	0%	0%	0%	0%	0%	0%	0%	0%	15%	0%	0%	0%	0%	0%	0%	0%
Cc1ccc(-c2nc(Nc3ccncc3)c3ccccc3n2)s1 [GSK189015]	0%	20%	65%	17%	1%	11%	0%	0%	24%	20%	37%	29%	0%	0%	0%	23%	6%	4%	20%	0%
Cn1cncc1-c1cc2c(Nc3ccc(OCc4ccccc4)cc3)ncnc2cn1 [GW281179]	0%	0%	0%	13%	9%	0%	0%	25%	5%	0%	4%	27%	13%	0%	8%	1%	0%	19%	0%	2%
COc1ccc(Nc2nccc(N3CCC(NC(=O)C(C)c4ccc(Cl)cc4)C3)n2)cc1 (stereo not drawn) [GSK1379735]	0%	21%	0%	22%	10%	4%	0%	24%	49%	16%	25%	33%	19%	0%	4%	27%	0%	0%	7%	0%
Cc1c(Cn2c(C)c(C)n3c(=O)cc(N4CCOCC4)nc23)cccc1C(F)(F)F [GSK2328680]	0%	2%	0%	0%	2%	0%	0%	0%	0%	0%	2%	29%	6%	0%	5%	14%	0%	6%	0%	0%
O=C1NC(=O)C(c2ccc(Cl)cc2)=C1Nc1cccc(Cl)c1 [SB-317651]	0%	0%	0%	0%	3%	0%	0%	35%	0%	20%	0%	12%	0%	0%	0%	3%	0%	0%	0%	1%
CNCc1ccc2nc(NC(=O)c3ccc(C(C)(C)C)cc3)cn2c1	0%	13%	40%	0%	21%	0%	8%	22%	25%	15%	15%	0%	17%	14%	19%	0%	18%	2%	9%	0%
CNc1nc(-c2ccc3c(N)n[nH]c3c2)cc(N2C[C@@H](C(=O)NC3CCCCC3)OC[C@H]2C)n1 [GSK2375584]	6%	0%	8%	23%	12%	0%	9%	16%	12%	0%	24%	0%	0%	0%	0%	23%	0%	14%	14%	19%
Cn1cncc1C(=O)NC1CCN(c2ccnc(Nc3ccc(F)cc3)n2)C1 (stereo not drawn) [GSK1379717]	0%	12%	0%	9%	10%	3%	0%	23%	8%	0%	7%	0%	5%	0%	6%	0%	0%	0%	1%	0%
Cc1ccccc1-c1cc(-c2c[nH]nc2-c2ccccn2)ccn1 [GW680061]	1%	0%	0%	0%	0%	14%	0%	4%	6%	0%	2%	32%	0%	0%	7%	1%	6%	18%	0%	0%
COc1ccc(Nc2nccc(-c3ccc(NC(=O)c4cc5cc(F)ccc5[nH]4)cc3)n2)cc1 [GSK1229496]	0%	0%	0%	0%	2%	0%	0%	5%	0%	0%	33%	0%	0%	0%	21%	16%	0%	16%	0%	0%
CNc1cc(-c2ccc3c(N)n[nH]c3c2)nc(N)n1 [GSK2224810]	0%	0%	10%	0%	0%	0%	4%	0%	10%	0%	74%	0%	16%	78%	5%	15%	0%	6%	2%	0%
Cc1ccccc1Cn1ccn2c(=O)cc(N3CCOCC3)nc12 [GSK2269905]	0%	1%	10%	5%	0%	0%	0%	30%	0%	9%	16%	10%	0%	0%	0%	3%	0%	22%	0%	98.6%
Cc1ccc(NC(=O)Nc2ccc(Cl)cc2)cc1-c1ccc(C(=O)Nc2ccncc2)cc1 [GSK1398472]	3%	3%	12%	1%	11%	0%	0%	28%	10%	11%	18%	21%	0%	0%	0%	15%	43%	30%	0%	0%
Cc1ccc(NC(=O)c2ccc(Cl)cc2)cc1-c1ccc(C(=O)Nc2ccncc2)cc1 [GSK1398467]	0%	21%	0%	6%	0%	21%	0%	1%	17%	0%	13%	1%	0%	0%	0%	8%	0%	0%	0%	18%
O=C(Nc1n[nH]c2nc(-c3ccco3)c(Br)cc12)C1CCN(Cc2ccccc2)C1.O=C(O)[C@H](O)[C@@H](O)C(=O)O (stereo not drawn) [SB-742034]	9%	0%	11%	0%	13%	17%	34%	17%	7%	13%	0%	0%	32%	10%	16%	0%	0%	9%	18%	37%
Nc1nccc(-c2c(-c3ccc(F)cc3)ncn2C2CCN(Cc3ccccc3)CC2)n1 [SB-219980]	0%	3%	59%	15%	0%	0%	21%	22%	0%	9%	0%	0%	0%	2%	0%	0%	0%	0%	0%	0%
Fc1ccc(-c2nc3n(c2-c2ccncc2)CCS3)cc1 [GI98581]	14%	0%	0%	0%	5%	13%	0%	0%	43%	6%	32%	45%	0%	0%	0%	12%	0%	13%	0%	0%
CC(=O)c1c(C)c2cnc(Nc3ccn(C)n3)nc2n(C2CCCC2)c1=O	20%	0%	0%	0%	0%	0%	4%	0%	0%	0%	22%	0%	0%	0%	0%	0%	3%	8%	0%	0%
CS(=O)(=O)CCNCc1nc(-c2ccc3ncnc(Nc4ccc(OCc5ccccc5)c(Cl)c4)c3c2)cs1.Cl [GW582764]	0%	0%	0%	0%	0%	0%	0%	23%	0%	0%	0%	48%	0%	0%	15%	0%	2%	3%	0%	0%
c1ccc(-c2ccnc3[nH]ccc23)cc1 [SB-693578]	0%	0%	0%	20%	2%	19%	17%	41%	0%	0%	0%	4%	1%	0%	47%	0%	4%	14%	0%	100%
